Most compounds without a hit are left out; they make up all but 7.5% or so of the library.
NPC1 prom act = qHTS Assay for NPC1 Promoter Activators; Huh7 NPC1 promoter luciferase reporter, 24 h; actives 2.4% (n = 320,000); Potency, µM (series often up to 9.22 µM), without a hit: at the highest dose activation, most hits filed as activators; note: % of control where 0% means no effect; nearly all actives have a fitted effect of over 60% in size
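Stable NPC1-promoter luciferase Huh7 line; cpd (DMSO) 24 h, 37 °C, 5% CO2; Amplite luciferase reagent 10 min RT; luminescence readout. qHTS format.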
Rab9 prom act = qHTS Assay for Rab9 Promoter Activators; Huh7 Rab9 promoter-luciferase reporter, luminescence, 24 h; Potency, µM (doses to about 9.22 µM), for inactives: top-dose activation, negative = inhibition, hits mostly activators; actives 2.8% (n = 320,000); AID 485297, 2010; note: % of control where 0% means no effect; nearly all actives have a fitted effect of over 60% in size
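Cell-based reporter: Huh7 stable for Rab9 promoter-driven luciferase, plated in reduced-serum medium with 10% FBS at 1500 cells/well, compound-treated 24 h at 37 °C, luminescence read after 10 min reagent.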
FLuc modulator = qHTS profiling assay for firefly luciferase inhibitor/activator using purifed enzyme and Km concentrations of substrates (counterscreen for miR-21 project); Luciferin 4-monooxygenase (Photinus pyralis), P08659; purified FLuc, Km substrates, luminescence inhibition; Potency, µM (highest dose often 57.5 µM), without a hit: at the top dose activity change, negative = inhibition, most hits filed as inhibitors; actives 6.9% (n = 360,000); AID 588342, 2011;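 note: plate controls were vehicle for no effect and reference inhibitor for full effect; nearly all actives have a fitted effect of over 55% in size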
Target sequence (P08659 whole entry, looked up): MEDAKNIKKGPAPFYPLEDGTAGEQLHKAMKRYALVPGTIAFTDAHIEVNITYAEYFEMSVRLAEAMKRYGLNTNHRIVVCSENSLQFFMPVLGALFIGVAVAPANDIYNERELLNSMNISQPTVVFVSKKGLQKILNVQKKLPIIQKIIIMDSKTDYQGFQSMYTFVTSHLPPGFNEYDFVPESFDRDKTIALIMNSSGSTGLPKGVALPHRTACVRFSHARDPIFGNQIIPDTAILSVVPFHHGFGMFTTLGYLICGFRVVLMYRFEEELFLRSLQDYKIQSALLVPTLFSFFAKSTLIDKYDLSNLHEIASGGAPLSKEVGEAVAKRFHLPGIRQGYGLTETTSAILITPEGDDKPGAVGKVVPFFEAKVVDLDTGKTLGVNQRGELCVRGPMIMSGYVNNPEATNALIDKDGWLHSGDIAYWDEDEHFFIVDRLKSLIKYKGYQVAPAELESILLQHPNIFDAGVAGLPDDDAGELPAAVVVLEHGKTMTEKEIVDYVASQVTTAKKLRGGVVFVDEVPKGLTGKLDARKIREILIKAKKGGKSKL
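Biochemical qHTS of compounds, final roughly 60 µM downward over six points, against 10 nM purified firefly luciferase using Km concentrations of substrates (10 uM D-luciferin, 10 uM ATP) in Tris acetate pH 7.5 buffer; luminescence output.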
SMN2 splice up = qHTS Assay for Enhancers of SMN2 Splice Variant Expression; HEK293 SMN2-luciferase splicing reporter, luminescence, 30-36 h; Potency, µM (highest dose often 46.1 µM), for the others: at the highest dose activity change, positive = activation, most hits filed as activators; actives 2.8% (n = 210,000); note: % of control where 0% means no effect; nearly all actives have a fitted effect of over 55% in size
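HEK293 cells carry an SMN2 minigene-luciferase reporter in which exon 7 inclusion puts luciferase in frame. Cells were seeded at 2000 cells/well, attached for 10-12 hours, then exposed to compounds for 30-36 hours at 37C before ONE-Glo luminescence.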
ELG1 genotoxic = qHTS screen for small molecules that induce genotoxicity in human embryonic kidney (HEK293T) cells expressing luciferase-tagged ELG1 | HEK293T ELG1-luciferase reporter, luminescence, 16 h | Potency, µM (titrated, usually from 46 µM), for the others: top-dose activity change, positive = activation, usual class: activators | actives 1.3% (n = 330,000) | AID 504466, 2011; note: % of control where 0% means no effect; nearly all actives have a fitted effect of over 60% in size
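ELG1-luciferase HEK293T cells, 2,000/well; compound pinned in; 16 hr, 37 °C, 5% CO2; ONE-Glo, 30 min RT; luminescence on CCD imager.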
KinaseGlo FLuc = Counterscreen for Luciferase (Kinase-Glo TM) Inhibition; Potency, µM (top dose mostly 38.3 µM), without a hit: at the top dose activity change, negative = inhibition, hits mostly inhibitors; Luciferin 4-monooxygenase (Photuris pensylvanica), Q27757; AID 1379, 2008; Kinase-Glo luciferase, ATP luminescence, 8 min; actives 0.28% (n = 200,000); note: % is set by controls: 0 for no effect and ±100 for the full control effect; nearly all actives have a fitted effect of over 60% in size
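Kinase-Glo luciferase light output from ATP and luciferin was measured with 10 uM ATP, within the enzyme's linear range. Buffer: 50 mM imidazole pH 7.2, 50 mM KCl, 7 mM MgCl2, 0.01% Tween 20, 0.05% BSA; luminescence read after 8 min at ambient temperature.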
* marks the source's active call; other numbers are inactive results; [ ] = dose if it differs, or a comment. Calls come from the whole dose curve; as a rule, active = well fitted curve in the direction sought with a large enough effect; inconclusive = small, poorly fitted or top-dose-only effect, or another doubt; inactive = no such curve, though single readings can be large; an effect the other way counts as inactive or inconclusive. Potency is the fitted concentration of half-maximal effect.

For CSc1cccc(NC(=O)c2sc3nc4n(c(=O)c3c2C)CCC4)c1 the results were NPC1 prom act 3.5µM*, Rab9 prom act inconclusive, FLuc modulator 27µM* and ELG1 genotoxic inconclusive.
Screening CCOC(=O)CNC(=O)N1CCc2ccc(NC(=O)c3ccccc3Cl)cc2C1 returned NPC1 prom act -4%, Rab9 prom act 2%, FLuc modulator inconclusive and ELG1 genotoxic 2%.
O=Cc1cn(-c2ccccc2)nc1-c1ccncc1 was read as NPC1 prom act 2%, Rab9 prom act 0%, FLuc modulator -19%, SMN2 splice up inconclusive, ELG1 genotoxic 1% and KinaseGlo FLuc 1%.
`c1coc(CNc2nc3ccccc3s2)c1` gave NPC1 prom act 1.6µM*, Rab9 prom act inconclusive, FLuc modulator 7.6µM* and ELG1 genotoxic inconclusive.
`O=C(CSCc1ccc(Cl)cc1Cl)Nc1ccccc1C(=O)Nc1ccc(C(=O)O)cc1` gave NPC1 prom act -5%, Rab9 prom act -7%, FLuc modulator 19µM*, SMN2 splice up 5%, ELG1 genotoxic -3% and KinaseGlo FLuc 2%.
CC1(C)Cc2c(sc3nc(-c4ccccc4)n(N)c(=O)c23)CO1 was read as NPC1 prom act 17%, Rab9 prom act 14%, FLuc modulator inconclusive, SMN2 splice up -4%, ELG1 genotoxic 1% and KinaseGlo FLuc 0%.
`Cc1cc(C)cc(NC(=O)c2ccc(CNc3c(N4CCOCC4)c(=O)c3=O)cc2)c1` gave NPC1 prom act -2%, Rab9 prom act 5%, FLuc modulator -19%, SMN2 splice up -9%, ELG1 genotoxic 1% and KinaseGlo FLuc 0%.
For COc1cccc(N2CCN(C(=O)c3cc4c(=O)n(Cc5ccccc5)ccc4nc3C)CC2)c1 the results were NPC1 prom act -5%, Rab9 prom act 0%, FLuc modulator 2% and ELG1 genotoxic -4%.
For CCOc1ccc(OCC)c(NC(=O)Cn2nc(CC)n3c(cc4sccc43)c2=O)c1 the results were FLuc modulator -2% and SMN2 splice up 2%.
COc1ccc2c(c1)-c1nc(NC(=O)c3ccc(C)cc3)sc1CC2 was read as FLuc modulator 2.7µM* and SMN2 splice up 12%.
For CCc1ccc(CNC(=O)CCn2c(=O)c3cccn3c3ccc(F)cc32)cc1 the results were FLuc modulator 1%.
For O=C(NC1CCCCC1)c1cc(-c2ccc(Cl)cc2)on1 the results were NPC1 prom act 30%, Rab9 prom act 26%, FLuc modulator 3% and ELG1 genotoxic 8%.
COc1ccc(N(CC(=O)NCCSc2ccccn2)S(C)(=O)=O)cc1 was read as NPC1 prom act 0%, Rab9 prom act -4%, FLuc modulator 6%, SMN2 splice up -6%, ELG1 genotoxic 4% and KinaseGlo FLuc 0%.
O=C(COC(=O)c1ccco1)Nc1nc2ccc([N+](=O)[O-])cc2s1 was read as NPC1 prom act -2%, Rab9 prom act 1%, FLuc modulator 19µM* and ELG1 genotoxic -4%.
Screening O=C(Oc1ccc(-c2csnn2)cc1)C1CC1 returned NPC1 prom act -6%, Rab9 prom act 0%, FLuc modulator 17µM* and ELG1 genotoxic 0%.
COC(=O)c1c(NC(=O)c2ccco2)sc(C(=O)Nc2ccc(F)cc2)c1C was read as NPC1 prom act 1.6µM*, Rab9 prom act 1.6µM*, FLuc modulator -2%, SMN2 splice up inconclusive, ELG1 genotoxic inconclusive and KinaseGlo FLuc 1%.
COc1ccccc1OCC(=O)Nc1ccc(-c2nnc(-c3ccco3)o2)cc1 was read as NPC1 prom act 10%, Rab9 prom act 21%, FLuc modulator 1%, SMN2 splice up 5.6µM*, ELG1 genotoxic 4% and KinaseGlo FLuc -4%.
Screening COC(=O)c1ccc(/C=N/n2cnnc2)cc1 returned NPC1 prom act 3%, Rab9 prom act 8%, FLuc modulator -1%, SMN2 splice up -9%, ELG1 genotoxic -1% and KinaseGlo FLuc -1%.
Screening CCOC(=O)Cc1c(C)nc2c(-c3ccccc3)c(-c3ccccc3)[nH]n2c1=O returned NPC1 prom act 2%, Rab9 prom act 0%, FLuc modulator -12%, SMN2 splice up 4.5µM*, ELG1 genotoxic -4% and KinaseGlo FLuc 3%.
Screening N#C/C(=C\c1ccc(-c2ccc(C(=O)O)cc2)o1)c1nc2ccccc2[nH]1 returned NPC1 prom act 4µM*, Rab9 prom act 2.5µM*, FLuc modulator 9.5µM*, SMN2 splice up inconclusive, ELG1 genotoxic 18% and KinaseGlo FLuc -2%.
Screening C(=N\Nc1nc(-c2ccccc2)cs1)/c1ccncc1 returned NPC1 prom act 3.2µM*, Rab9 prom act inconclusive, FLuc modulator 11µM*, ELG1 genotoxic 6% and KinaseGlo FLuc -2%.
Screening Cc1cccc(Nc2nn3c(=O)c4ccccc4nc3s2)c1 returned NPC1 prom act 4µM*, Rab9 prom act inconclusive, FLuc modulator inconclusive, SMN2 splice up 7.9µM*, ELG1 genotoxic 9% and KinaseGlo FLuc -1%.
`Cc1ccc(Cc2cn3cc(-c4ccccc4)nc3s2)cc1` gave FLuc modulator 0.15µM* and SMN2 splice up 2.8µM*.
`O=C(CSc1nc2ccccc2s1)N/N=C/c1ccccc1C(=O)O` gave NPC1 prom act 8%, Rab9 prom act 11%, FLuc modulator inconclusive and ELG1 genotoxic inconclusive.
Screening O=C1N=C(N2CCOCC2)S/C1=C\c1cccnc1 returned NPC1 prom act -3%, Rab9 prom act -3%, FLuc modulator -2%, SMN2 splice up -4%, ELG1 genotoxic 0% and KinaseGlo FLuc -4%.
CCN(CC)S(=O)(=O)c1ccc(C(=O)NCCSc2c(-c3ccc(C)cc3)[nH]c3ccccc23)cc1 was read as FLuc modulator -1% and SMN2 splice up -30%.
For Fc1ccccc1N1CCN(c2ncnc3onc(-c4cccc(Cl)c4)c23)CC1 the results were FLuc modulator 1% and SMN2 splice up 12%.
For COCCN1Cc2cccc(C(=O)Nc3ccc(C)c(C)c3)c2C1=O the results were NPC1 prom act -1%, Rab9 prom act 16%, FLuc modulator 7.6µM*, SMN2 splice up -1%, ELG1 genotoxic 10% and KinaseGlo FLuc -9%.
